# Assay outcomes: PubChem BioAssay, several laboratories
# In the library only some 2.5% were active in any assay of this set; here they are far more common.
# TWEAK Fn14 block: inhibitors of TWEAK-Fn14 signaling, primary screen, luciferase reporter cells, uHTS; inhibition, % at 10 µM; TWEAK-stimulated Fn14 reporter cells, luciferase luminescence, 8 h; 2% of 360,000 active; in the data active means inhibition above about 50%
# LMP1 NFkB inh: EBV LMP1-driven NF-kappaB luciferase reporter inhibitors, primary screen, cell-based, luminescence, single point | inhibition, % at 12.5 µM | 0.69% of 350,000 active | LMP1-induced NF-kappaB luciferase reporter cells | AID 504558, 2011; in the data active means inhibition above about 41%; inconclusive means no clear call, values can overlap the other calls;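 further: 0% = neutral control wells and 100% = reference inhibitor control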
# EWS-Fli inh: EWS/Fli-driven NR0B1 reporter inhibitors, primary screen, A673 cells, NR0B1 luciferase, luminescence, MLPCN library; inhibition, % at 12.6 µM; 0.67% of 350,000 active; viability-normalised; AID 651661, 2012;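 active means mean inhibition of at least 50% after viability correction, with every replicate also passing that limit; inconclusive means mean reaches 50% but only one of two replicates passes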;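 further: firefly luciferase signal divided by Alamar Blue viability fluorescence both relative to DMSO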
# LGR2 antag: inhibitors of bursicon-induced LGR2 CRE-luciferase signal, primary screen, cell-based, HEK293, CRE-luciferase reporter, bursicon stimulation | Drosophila bursicon receptor LGR2 (rickets) | 0.35% of 380,000 active | bursicon-stimulated, 4 h | inhibition, % at 9.99 µM;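 active means drop in luminescence signal, shown as inhibition above about 50% in the replicate tests, limit read from the data, passing the limit was not always enough; inconclusive means probably only some replicates passing the limit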;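 further: agonist challenge used bursicon conditioned medium at about half maximal strength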
# TROY NFkB inh: inhibitors of TROY-driven NF-kB signaling, primary screen, Q293 LMP1-TROYcd cells, NF-kB luciferase, uHTS | Q293 LMP1-TROYcd NF-kB luciferase reporter, 4 h | inhibition, % at 10 µM | 0.98% of 360,000 active | AID 1347056, 2019;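 active means compounds whose plate-normalised and pattern-corrected inhibition of the luciferase reporter signal at the single screening dose is 50% or more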
# The depositor's hits bear a star; ? = inconclusive; / = not tested or not shown.
SMILES,TWEAK Fn14 block,LMP1 NFkB inh,EWS-Fli inh,LGR2 antag,TROY NFkB inh
Cc1ccc2oc(NC3=NC4(CCCC4)C4=C(CCCC4=O)N3)nc2c1,51.7*,/,10.9,-1.7,9.4
CCN(CC)S(=O)(=O)c1ccc(Cl)c(NC(=S)NC(=O)C2CCCC2)c1,56.3*,6.9,17.1,12.7,54.5*
O=C(OCCN1C(=O)c2cccc3c(N4CCOCC4)ccc(c23)C1=O)c1ccc(Cl)cc1,66.1*,16.4,/,-10.5,41.5
C=CC(C)(C)c1c(O)c(CC=C(C)C)c(O)c2c(=O)c3ccc(O)c(O)c3oc12,76.5*,34.0,/,/,46.4
O=C(Nc1ccccc1)c1ccc(S(=O)(=O)NCC2CCCO2)cc1 (stereo not given),11.6,4.8,/,/,-13.2
O=C(Cn1ncc(Cl)c(Cl)c1=O)NCC1CCCCC1,96.6*,85.8*,?,/,-0.5
CCn1c(SCC(=O)Nc2nc3ccccc3s2)nnc1-c1ccc(Br)cc1,65.8*,-7.2,/,/,0.9
C[C@H](CO)N1C[C@H](C)[C@H](CN(C)Cc2ccc3c(c2)OCO3)Oc2ccc(NS(=O)(=O)c3cn(C)cn3)cc2CC1=O,/,/,7.3,4.8,/
COCCNc1nc(Oc2cncc(Cl)c2)c2sccc2n1,50.0*,/,-4.2,8.3,26.8
CCCNC(=O)c1ccccc1C(=O)NCCC,89.3*,-2.2,/,-8.9,2.1
Brc1ccc2ncnc(Nc3ccc(N4CCOCC4)cc3)c2c1,59.5*,13.0,/,25.7,41.8
CCOC(=O)C(NCc1ccco1)(NC(=O)c1ccccc1)C(F)(F)F (stereo not given),87.3*,2.7,/,/,13.8
C[C@H]1CCCCO[C@@H](CN(C)Cc2ccc(C(=O)O)cc2)[C@@H](C)CN([C@@H](C)CO)C(=O)c2cc(NC(=O)Nc3ccc(F)cc3)ccc2O1,/,/,-21.6,0.5,/
N#Cc1ccc(-c2csc(NNC(=O)c3ccc(Br)cc3)n2)cc1,-7.8,54.8*,/,7.2,0.6
COc1ccc(NC(=O)N(C)C[C@@H]2Oc3c(NS(=O)(=O)c4ccccc4)cccc3C(=O)N([C@@H](C)CO)C[C@@H]2C)cc1,/,/,-14.6,-14.0,/
CCCC#Cc1ccc2c(c1)O[C@H](CN(C)C(=O)c1cnccn1)[C@@H](C)CN([C@@H](C)CO)S2(=O)=O,/,/,-4.0,8.1,/
COCC(C)n1c(C)cc(C(=O)COC(=O)c2cccn2C)c1C (stereo not given),93.5*,?,61.5*,/,81.8*
Cc1nnc(NC(=O)C2CC(=O)N(c3ccc4c(c3)OCCO4)C2)s1 (stereo not given),25.9,-2.6,1.9,0.6,1.9
O=C(C[C@@H]1CC[C@@H]2[C@H](COC[C@@H](O)CN2C(=O)Nc2cccc(Cl)c2)O1)N1CCCCC1,/,/,-32.1,-10.0,/
CC1CCN(c2ccc(-c3cccc(NC(=O)c4ccco4)c3)nn2)CC1,53.4*,18.1,32.4,-26.0,22.2
CC(C)NC(=O)Nc1cccc2c1O[C@H](CN(C)C(=O)Nc1ccc(F)cc1)[C@H](C)CN([C@H](C)CO)C2=O,/,/,-5.5,-30.3,/
COC(=O)c1ccc(CSc2nc3c(c(=O)n2-c2ccc(C)cc2)SCC3)o1,-3.3,70.4*,-22.8,/,3.4
Cc1cc(C)c(S(=O)(=O)/N=C2\C=C(Nc3ccc(C(=O)O)cc3)C(=O)c3ccccc32)c(C)c1,96.5*,8.9,-36.7,2.6,62.4*
CSc1ccccc1C(=O)N1CCc2ccc(NC(=O)c3ccccn3)cc2C1,60.5*,-23.1,-33.4,7.0,74.0*
CC(=O)N1CCCc2cc(S(=O)(=O)N3CCCC(C(=O)N4CCN(c5ccccc5)CC4)C3)ccc21 (stereo not given),18.6,9.5,/,-1.2,30.6
SMILES,TWEAK Fn14 block,LMP1 NFkB inh,EWS-Fli inh,LGR2 antag,TROY NFkB inh
COc1ccc(NC(=O)O[C@@H](c2ccc(OC)c(O)c2)[C@H](CCO)OC)cc1,/,/,-2.3,/,/
COc1ccc(NC(=O)CSc2nc(O)cc(=O)n2-c2ccccc2)cc1,18.4,-6.1,0.0,1.7,-9.0
O=C(C[C@@H]1CC[C@H]2[C@@H](COC[C@H](O)CN2Cc2ccc(F)cc2)O1)NCc1ccncn1,/,/,-0.5,7.4,/
CCOC(=O)CSc1nc2sc3c(c2c(=O)n1-c1ccccc1)CCN(C(C)C)C3,83.7*,1.6,13.4,10.0,10.6
Cc1cc(C(=O)COC(=O)c2cc(Cl)ccc2N)c(C)n1Cc1ccco1,3.3,-61.4,-116.2,-42.1,-13.6
O=C(Nc1ccc(Cl)c(Cl)c1)N[C@H]1CC[C@@H](CCn2cc(C3CCCC3)nn2)O[C@@H]1CO,/,/,-3.6,4.3,/
CCOC(=O)c1cccc(N2C(=O)C3C(C2=O)C2C=CC3C23CC3)c1 (stereo not given),88.5*,10.8,/,-13.3,/
COc1ccc(N(C)C(=O)Nc2ccc3nsnc3c2)cc1,7.9,-9.6,-17.0,-23.7,19.8
c1ccc2c(NCCCN3CCOCC3)c3ccccc3nc2c1,/,/,?,89.6*,/
O=S1(=O)CCN(c2ccccc2CC(c2c[nH]c3ccccc23)c2c[nH]c3ccccc23)CC1,63.0*,-12.2,7.4,5.0,27.9
C[C@H](CO)N1C[C@H](C)[C@H](CN(C)C(=O)c2ccccc2)Oc2cc(C3=CCCCC3)ccc2S1(=O)=O,/,/,0.8,3.3,/
Cc1ccc(NC(=O)/C(Cl)=C\c2ccccc2)cc1,42.4,-10.8,-28.7,40.5,-4.7
CN(C)CC(=O)Nc1ccc2c(c1)[C@@H]1C[C@@H](CC(=O)N3CCc4ccccc4C3)O[C@H](CO)[C@@H]1O2,/,/,-1.9,-25.7,/
CCC(=O)N1CC(=O)N2[C@@H](CO)[C@H](c3ccc(C#CC4CCCCC4)cc3)[C@@H]2C1,/,/,-12.3,1.6,/
CCc1ccc2nc(SCC(=O)Nc3ccccc3N3CCOCC3)c(C#N)cc2c1,14.3,26.9,58.6*,-3.3,7.5
O=C1NC(Cc2ccc(O)cc2)c2nc3ccc(F)cc3c(=O)n2-c2cc3ccccc3cc21 (stereo not given),24.8,-1.5,64.4*,11.8,16.4
CC(=O)c1cccc(-c2ccnc3c2CC(C(=O)NCc2ccc(F)c(F)c2)O3)c1 (stereo not given),32.6,/,64.6*,2.8,22.1
COc1cccc(/C=C/c2ccc3cccc(O)c3n2)c1,83.5*,-4.3,9.4,-67.7,50.2*
COc1ccc(N2CCN(c3ncnc4c3[nH]c3ccccc34)CC2)cc1,76.6*,47.6*,/,/,76.0*
CCCCCCOC(=O)Cc1c(C)nc(N)[nH]c1=O,56.3*,-3.3,3.2,-4.6,-7.6
COc1ccccc1/C=C/C(=O)c1ccc(Cl)cc1,13.9,68.1*,/,13.1,-4.6
CN1C(=O)C(=O)/C(=C(/O)c2ccc(Br)cc2)C1c1ccc(Cl)cc1 (stereo not given),94.8*,3.6,17.5,0.5,-9.8
